# Laboratory results as given in PubChem BioAssay AID1159580 (chemical genetic matrix, 2015).
# Where “and” joins values, the source holds several entries; their conditions need not be identical. Equal values may be shown once. In all, about 5,500 compounds went through this assay and about 2,000 (36%) were called active. Another 18% or so got no clear call; they are omitted. The list shows a part of the results. Unmarked numbers belong to inactive results. No stated cut-off is given here; in the data, active means normalized growth mostly below about 0.91 (no sharp cut-off); inconclusive means no clear call, values can overlap the other calls; inactive means mostly above about 0.92.
# Assay: chemical genetic growth profiling, strain panel (AID 1159580);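 further: tested at 20 µM; growth read once vehicle control cultures reached saturation at 30 °C; 1 = growth at the plate median or of vehicle wells; lower values mean less growth of the strain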
# Details: growth OD
# [1] = S. cerevisiae deletion strains, locus YAL013W, strain DEP1, hits give low values
# [2] = S. cerevisiae deletion strains, locus YBR229C, strain ROT2, hits give low values
# [3] = S. cerevisiae deletion strains, locus YDL101C, strain DUN1, hits give low values
# [4] = S. cerevisiae deletion strains, locus YDL134C, strain PPH21, hits give low values
# [5] = S. cerevisiae deletion strains, locus YDR150W, strain NUM1, hits give low values
# [6] = S. cerevisiae deletion strains, locus YEL061C, strain CIN8, hits give low values
# [7] = S. cerevisiae deletion strains, locus YGR078C, strain PAC10, hits give low values
# [8] = S. cerevisiae deletion strains, locus YHR030C, strain SLT2, hits give low values
# [9] = S. cerevisiae deletion strains, locus YHR087W, strain rtc3, hits give low values
# [10] = S. cerevisiae deletion strains, locus YJR043C, strain POL32, hits give low values
# [11] = S. cerevisiae deletion strains, locus YJR075W, strain HOC1, hits give low values
# [12] = S. cerevisiae deletion strains, locus YLR039C, strain RIC1, hits give low values
# [13] = S. cerevisiae deletion strains, locus YLR058C, strain SHM2 (second series), hits give low values
# [14] = S. cerevisiae deletion strains, locus YLR085C, strain ARP6, hits give low values
# [15] = S. cerevisiae deletion strains, locus YLR262C, strain YPT6, hits give low values
# [16] = S. cerevisiae deletion strains, locus YML094W, strain GIM5, hits give low values
# [17] = S. cerevisiae deletion strains, locus YMR219W, strain ESC1, hits give low values
# [18] = S. cerevisiae deletion strains, locus YMR263W, strain SAP30, hits give low values
# [19] = S. cerevisiae deletion strains, locus YNL153C, strain GIM3, hits give low values
# [20] = S. cerevisiae deletion strains, locus YNL298W, strain CLA4 (second series), hits give low values
# [21] = S. cerevisiae deletion strains, locus YNL322C, strain KRE1, hits give low values
# [22] = S. cerevisiae deletion strains, locus YNR030W, strain Alg12, hits give low values
# [23] = S. cerevisiae deletion strains, locus YPL055C, strain LGE1, hits give low values
# [24] = S. cerevisiae deletion strains, locus YPL241C, strain CIN2, hits give low values
# [25] = S. cerevisiae deletion strains, locus YPR135W, strain CTF4, hits give low values
smiles,measurement,setting,value
COc1cc(OC)cc(N2C(=O)C=CC2=O)c1,normalized growth,[1],0.0543 (active)
same,normalized growth,[2],0.0573 (active)
same,normalized growth,[3],0.0709 (active)
same,normalized growth,[4],0.0477 (active)
same,normalized growth,[5],0.05 (active)
same,normalized growth,[6],0.0533 (active)
same,normalized growth,"S. cerevisiae deletion strains, locus YGR052W, strain FMP48, hits give low values",0.129 (active)
same,normalized growth,[7],0.802 (active)
same,normalized growth,[8],0.0734 (active) and 0.115 (active)
same,normalized growth,"S. cerevisiae deletion strains, locus YHR079C, strain IRE1, hits give low values",0.231 (active)
same,normalized growth,"S. cerevisiae deletion strains, locus YHR082C, strain KSP1, hits give low values",0.112 (active)
same,normalized growth,[9],0.0623 (active)
same,normalized growth,"S. cerevisiae deletion strains, locus YJL095W, strain BCK1, hits give low values",0.127 (active)
same,normalized growth,[10],0.0486 (active)
same,normalized growth,"S. cerevisiae deletion strains, locus YJR066W, strain TOR1, hits give low values",0.113 (active)
same,normalized growth,[11],0.0671 (active)
same,normalized growth,"S. cerevisiae deletion strains, locus YKL171W, strain NNK1, hits give low values",0.0984 (active)
same,normalized growth,"S. cerevisiae deletion strains, locus YKL203C, strain TOR2, hits give low values",0.107 (active)
same,normalized growth,[12],0.0602 (active)
same,normalized growth,[13],0.0529 (active)
same,normalized growth,[14],0.0621 (active)
same,normalized growth,"S. cerevisiae deletion strains, locus YLR113W, strain HOG1, hits give low values",0.184 (active)
same,normalized growth,[15],0.0582 (active)
same,normalized growth,[16],0.0622 (active)
same,normalized growth,[17],0.0491 (active)
same,normalized growth,[18],0.0514 (active)
same,normalized growth,[19],0.0557 (active)
same,normalized growth,"S. cerevisiae deletion strains, locus YNL183C, strain NPR1, hits give low values",0.131 (active)
same,normalized growth,"S. cerevisiae deletion strains, locus YNL207W, strain RIO2, hits give low values",0.0908 (active)
same,normalized growth,[20],0.0613 (active)
same,normalized growth,[21],0.0499 (active)
same,normalized growth,[22],0.0629 (active)
same,normalized growth,"S. cerevisiae deletion strains, locus YOR119C, strain RIO1, hits give low values",0.121 (active)
same,normalized growth,"S. cerevisiae deletion strains, locus YOR231W, strain MKK1, hits give low values",0.185 (active)
same,normalized growth,[23],0.07 (active)
same,normalized growth,[24],0.0792 (active)
same,normalized growth,"S. cerevisiae deletion strains, locus YPL256C, strain CLN2, hits give low values",0.146 (active)
same,normalized growth,[25],0.18 (active)
CCC(=O)Nc1cc(OC)cc(OC)c1,normalized growth,[1],1
same,normalized growth,[2],1.01
same,normalized growth,[3],1.01
same,normalized growth,[4],1
same,normalized growth,[5],0.908
same,normalized growth,[6],1
same,normalized growth,[7],1.01
same,normalized growth,[8],1.01
same,normalized growth,[9],1
same,normalized growth,[10],0.963
same,normalized growth,[11],0.98
same,normalized growth,[12],1.04
same,normalized growth,[13],1.01
same,normalized growth,[14],0.973
same,normalized growth,[15],1.02
same,normalized growth,[16],1.03
same,normalized growth,[17],0.999
same,normalized growth,[18],0.987
same,normalized growth,[19],0.997
same,normalized growth,[20],1.01
same,normalized growth,[21],1.01
same,normalized growth,[22],1.01
same,normalized growth,"S. cerevisiae deletion strains, locus YOL006C, strain TOP1, hits give low values",0.998
same,normalized growth,[23],1.13
same,normalized growth,[24],1.03
same,normalized growth,[25],1.06
same,normalized growth,"S. cerevisiae strains, strain wild type, hits give low values",1.02
